# Results taken from PubChem BioAssay (NCATS).
# Inconclusive results are not listed. The source made the active and inactive calls. The call rests on the fitted dose curve; in most records, active means well fitted curve in the direction sought with a large enough effect in the signal ratio, with a control signal flat (not every such curve was filed as active); inconclusive means small, poorly fitted or top-dose-only effect, or effect the other way, or a change in a side signal; inactive means no such curve, though single readings can be large or run the other way; the % refers to the signal ratio.
# Molecular target: Estrogen receptor (Homo sapiens) (UniProt P03372)
# Sequence (P03372 whole entry, looked up): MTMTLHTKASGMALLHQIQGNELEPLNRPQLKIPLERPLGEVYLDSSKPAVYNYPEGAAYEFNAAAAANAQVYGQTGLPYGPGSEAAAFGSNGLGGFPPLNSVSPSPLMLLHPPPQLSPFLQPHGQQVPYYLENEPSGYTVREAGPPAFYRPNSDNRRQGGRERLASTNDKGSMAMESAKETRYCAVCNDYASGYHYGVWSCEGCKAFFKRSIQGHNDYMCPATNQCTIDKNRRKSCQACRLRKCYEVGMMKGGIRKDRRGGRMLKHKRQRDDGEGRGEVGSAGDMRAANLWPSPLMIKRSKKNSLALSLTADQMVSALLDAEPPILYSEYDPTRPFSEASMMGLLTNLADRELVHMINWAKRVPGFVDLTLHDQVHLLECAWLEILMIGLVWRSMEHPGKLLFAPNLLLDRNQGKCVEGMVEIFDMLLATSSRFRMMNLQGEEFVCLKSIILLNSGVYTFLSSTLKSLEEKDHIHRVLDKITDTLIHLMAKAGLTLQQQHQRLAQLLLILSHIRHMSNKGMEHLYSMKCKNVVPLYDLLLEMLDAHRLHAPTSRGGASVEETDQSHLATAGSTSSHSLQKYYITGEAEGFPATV
# Assay: qHTS assay for small molecule antagonists of estrogen receptor alpha signaling (AID 588513)
# Conditions: ER-alpha-UAS-bla HEK293, beta-lactamase ratio, antagonist mode; series mostly up to 76.9 µM; activity, negative = inhibition: at the top concentration
# Excerpt: NIH Chemical Genomics Center [NCGC]
# U.S. Environmental Protection Agency [EPA]
# National Institutes of Environmental Health Sciences [NIEHS]
# National Toxicology Program [NTP]
# Estrogen receptor alpha (ER-alpha) is an important member of nuclear hormone receptors. ER-alpha plays important role in breast cancer as well as in other women's health issues. The majority of breast cancers is estrogen receptor (ER) positive and depends on estrogen for growth. There is also growing concern for some of environmental chemicals which may contribute the increasing the incidence of breast cancer. Therefore, it is important to understand the effect of environmental chemicals in ER-alpha signaling pathway.
# NCGC Assay Protocol Summary
# Using a beta-lactamase reporter-gene under control of the ER response element, a cell-based assay [ER-alpha-UAS-bla GripTiteTM cell-Based Assay from Invitrogen] was used to measure ER-alpha signaling pathway in antagonist mode. ER-alpha-UAS-bla-GripTite HEK 293 cells were used with assay medium containing 2% charcoal/dextran treated FBS, 0.1 mM NEAA and 1 mM sodium pyruvate. Cells were cultured in this assay medium overnight in the flasks before the assay. The assay was performed in clear bottom black Greiner 1536-well plates. 17-beta-estradiol was used as a positive control in the screen. Library compounds were measured for their ability to inhibit the reporter gene activity. Compounds were screened in a titration series in 1536-well format. […] Data was normalized relative to 17-beta-estradiol control (0.5nM, 100%), and DMSO only wells (basal, 0%). Concentration-response titration points for each compound were fitted to the Hill equation yielding concentrations of half-maximal inhibition (IC50) and maximal response (efficacy) values.
# qHTS protocol for ER-alpha beta-lactamase assay in antagonist mode
# [Step] [Parameter] [Value] [Description]
# 1. Reagent; 5 uL; 5000 cells/well
# 2. Incubation; 37 C for 4 hrs
# - Dose response, Start 38uM, 1:2 dilutions with duplicates
# - Two columns with 38 and 19uM (final) concentration.
# 5. Agonist (Stimulator); 1uL; 17-beta-estradiol at 0.5nM (final) concentration
# 6. Incubation; 37 C for 18 hrs
# 7. Detection reagent; 1 uL of CCF4-dye
# 8. Incubation; RT for 2 hrs
# 9. Detection; Fluorescence; Envision plate reader or Acumen plate reader
# On the % scale 0 is the no-effect control and ±100 the full control effect.
Structure (SMILES),"activity, negative = inhibition",outcome
FC(F)(F)C(Cl)Br (configuration not stated),13.3% (inactive),
CC(=O)NS(=O)(=O)c1ccc(N)cc1,27.7% (inactive),
CC(=O)Nc1cccc(O)c1,12.5% (inactive),
CCCCCCCCCCCCCCCCCCO,-9.77% (inactive),
O=C(O)CCCCC1CCSS1 (configuration not stated),-4.38% (inactive),
Nc1ccc(S(=O)(=O)c2ccc(N)cc2)cc1,,inactive
O=C(OOC(=O)c1ccccc1)c1ccccc1,-39.6% (inactive),
CCCCCCCC(=O)OCC(COC(=O)CCCCCCC)OC(=O)CCCCCCC,-13.2% (inactive),
CCCC(O)C(CC)CO (configuration not stated),18.8% (inactive),
CC(=O)Nc1ccccc1,34.5% (inactive),
CC(=O)Nc1ccc(C(=O)O)cc1,6.82% (inactive),
CC[N+](CC)(CC(=O)Nc1c(C)cccc1C)Cc1ccccc1,-15.7% (inactive),
Cc1c(N(C)C)c(=O)n(-c2ccccc2)n1C,18.1% (inactive),
CCN(CC)C(=O)c1cccc(C)c1,,inactive
Cc1ccc(C(C)C)c(O)c1,-25% (inactive),
CCCCOC(=O)c1ccc(N)cc1,-13.5% (inactive),
Cc1cc(=O)[nH]c(=S)[nH]1,-2.89% (inactive),
